Sampled rows, rich in hits. Any-hit rate of the full collection: about 1.1%.
HTR5A inv ag: HTR5A inverse agonism, opioid heterodimer counter-screen | P47898 | HTR5A cell line, luminescence | AID 504634 | 0.083% of 340,000 active | inhibition, % at 9.3 µM; in the data active = inhibition mostly above about 23%, no sharp cut-off; inactive = mostly below about 18%
HTR5A ag ctr: HTR5A agonism, opioid heterodimer counter-screen; P47898; HTR5A agonist assay, luminescence, cell-based; activation, % at 9.3 µM; 0.61% of 340,000 active; AID 504692; in the data active = activation mostly above about 9.5%, no sharp cut-off; inactive = mostly below about 7.6%
MOR-DOR inv ag: inverse agonists of human mu-delta opioid receptor heterodimerization; 0.21% of 340,000 active; P35372+P41143; cell-based MOR-DOR heterodimer luminescence, inverse agonism; inhibition, % at 9.3 µM; AID 504357; in the data active = inhibition above about 22%, passing the limit was not always enough
Target sequence (P35372 whole entry, looked up): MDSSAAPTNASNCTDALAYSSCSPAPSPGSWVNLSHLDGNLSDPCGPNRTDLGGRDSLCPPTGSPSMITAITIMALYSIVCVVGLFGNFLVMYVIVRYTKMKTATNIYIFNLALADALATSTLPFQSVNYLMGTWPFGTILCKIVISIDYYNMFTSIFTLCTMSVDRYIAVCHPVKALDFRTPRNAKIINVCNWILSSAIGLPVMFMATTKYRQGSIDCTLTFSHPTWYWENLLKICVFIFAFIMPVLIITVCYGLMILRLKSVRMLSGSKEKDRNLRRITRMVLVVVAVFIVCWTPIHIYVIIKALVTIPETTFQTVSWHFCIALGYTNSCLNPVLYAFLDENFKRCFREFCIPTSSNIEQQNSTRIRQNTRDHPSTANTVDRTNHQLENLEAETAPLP
Target sequence (P41143 whole entry, looked up): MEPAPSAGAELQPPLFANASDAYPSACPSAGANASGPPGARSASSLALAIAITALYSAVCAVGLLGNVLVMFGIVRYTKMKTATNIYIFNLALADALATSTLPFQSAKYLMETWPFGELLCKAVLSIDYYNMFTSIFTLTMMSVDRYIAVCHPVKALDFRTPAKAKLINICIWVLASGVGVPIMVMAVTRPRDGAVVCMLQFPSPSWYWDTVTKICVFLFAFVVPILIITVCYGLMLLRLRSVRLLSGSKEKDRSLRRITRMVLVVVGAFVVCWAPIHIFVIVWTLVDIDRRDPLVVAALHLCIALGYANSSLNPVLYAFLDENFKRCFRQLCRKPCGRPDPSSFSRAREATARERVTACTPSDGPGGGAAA
OPRM1-OPRD1 ag: OPRM1-OPRD1 heterodimerization agonism | P35372+P41143 | cells, luminescence | activation, % at 9.3 µM | 0.3% of 340,000 active; in the data active = activation above about 18%
OPRM1-D1 inv cf: confirmation of human OPRM1-OPRD1 heterodimerization inverse agonists | cells expressing OPRM1/OPRD1 heterodimer, luminescence | 20% of 580 active | shares compounds with MOR-DOR inv ag | inhibition, % at 9.3 µM; in the data active = inhibition above about 32%
HTR5A inv ctr2: counter-screen for OPRM1-OPRD1 inverse agonists: human HTR5A inverse agonism. shares compounds with MOR-DOR inv ag. HTR5A-expressing cells, luminescence. inhibition, % at 9.3 µM. 580 tested, under 10 active. AID 504914; call rule not given here
Of the large screens only hits and unclear results are named; the others gave an inactive call (follow-up assays come after a bar, where shown).

CCOc1ccc(NC(=O)NCCN2CCN(c3ccccc3F)CC2)cc1	none
CCOC(=O)c1cocc1C(=O)O	none
COc1cccc(NC(=O)Nc2ccc3c(c2)N(C)C(=O)CS3)c1	none
COC(=O)c1ccc(NC(=S)NC(=O)c2cccnc2)cc1	MOR-DOR inv ag 28 | OPRM1-D1 inv cf inactive | HTR5A inv ctr2 inactive
COc1ccc(N2C(=O)CCC(C(=O)N3CCCCC3)C2c2ccc(F)cc2)cc1 (configuration not stated)	none
COC(=O)CN1C(=O)C(O)(CC(=O)c2cccc(Br)c2)c2ccccc21 (configuration not stated)	MOR-DOR inv ag 43 | OPRM1-D1 inv cf inactive | HTR5A inv ctr2 inactive
N#CC(C#N)=C1C=CC=CN1/C(=C\c1ccco1)C(=O)c1ccc(Cl)cc1	MOR-DOR inv ag 34 | OPRM1-D1 inv cf inactive | HTR5A inv ctr2 inactive
Cc1cccc(NC(=S)NC(C)CCc2ccccc2)c1 (configuration not stated)	none
CCOc1ccc(-c2c(C(=O)N/N=C(\C)c3ccccc3OC)nnn2-c2nonc2N)cc1	none
CCC(=O)OCCNc1cc(SCCC(=O)OC)c2nonc2c1[N+](=O)[O-]	none
O=C(COC(=O)C1CCN(S(=O)(=O)c2cccs2)CC1)c1cc2ccccc2o1	MOR-DOR inv ag 58 | OPRM1-D1 inv cf inactive | HTR5A inv ctr2 inactive
CCN(CC)CCCNC(=S)N1CCN(c2nc(-c3ccc(F)cc3)cs2)CC1	none
COC(=O)c1cn(NC(=O)c2cccc(F)c2)c(=O)c2ccccc12	none
CC(C)(C)NC(=O)CSCc1c(Cl)cccc1Cl	none
CCNC(=S)N1CCN(CC(=O)Nc2ccc(OC)cc2)CC1	none
CCC(=O)OCCNc1cc(Sc2nccn2C)c2nonc2c1[N+](=O)[O-]	MOR-DOR inv ag 42 | OPRM1-D1 inv cf inactive | HTR5A inv ctr2 inactive
COc1ccc(S(=O)(=O)Nc2c(C)n(C)n(-c3ccccc3)c2=O)c(Cl)c1Cl	MOR-DOR inv ag 31 | OPRM1-D1 inv cf inactive | HTR5A inv ctr2 inactive
CNC(=O)Cn1ncc2c(C)n(Cc3ccc(C)cc3)c(C)c2c1=O	none
COc1ccc2c(c1)C(=O)C(=O)N2CCS(=O)(=O)c1ccccc1	MOR-DOR inv ag 70 | OPRM1-D1 inv cf inactive | HTR5A inv ctr2 inactive
COC(=O)Cc1csc(N)n1	none
Cn1cc(/C=C2\SC(=O)NC2=S)c2ccccc21	MOR-DOR inv ag 28 | OPRM1-D1 inv cf inactive | HTR5A inv ctr2 inactive
CCCC(=O)OCCNc1cc(Sc2nc3ccccc3[nH]2)c2nonc2c1[N+](=O)[O-]	MOR-DOR inv ag 35 | OPRM1-D1 inv cf inactive | HTR5A inv ctr2 inactive
O=C1C(=O)N(CCS(=O)(=O)c2ccccc2)c2ccc(F)cc21	MOR-DOR inv ag 53 | OPRM1-D1 inv cf inactive | HTR5A inv ctr2 inactive
O=C(/C=C/c1ccccc1Cl)NCc1ccco1	none
COc1ccc(OC)c(/C=N\NC(=O)c2c(C)nc3cc(C)ccn23)c1	none
COc1ccc(N2CCN(CCNC(=O)Nc3ccc(C)c(Cl)c3)CC2)cc1	none
CN(C)c1nc(=NCc2cccs2)ss1	MOR-DOR inv ag 59 | OPRM1-D1 inv cf inactive | HTR5A inv ctr2 inactive
C=CCN1CCOc2ccc(C)cc2S1(=O)=O	none
Cn1c(/C=C/c2cccc([N+](=O)[O-])c2)c([N+](=O)[O-])c(=O)n(C)c1=O	MOR-DOR inv ag 29 | OPRM1-D1 inv cf inactive | HTR5A inv ctr2 inactive
O=C(Nc1ccccc1C(F)(F)F)C1CCCC1	none
O=C1OCc2cccc3cccc1c23	none
Cc1ccnc(NC(=O)CN2C(=O)NC(C)(c3ccc4ccccc4c3)C2=O)c1 (configuration not stated)	none
CC(C)(C)c1cc(Cl)c(O)c(NC(=S)NC(=O)c2cccnc2)c1	MOR-DOR inv ag 47 | OPRM1-D1 inv cf inactive | HTR5A inv ctr2 inactive
CCCc1cc(=O)[nH]c(-n2[nH]c3c(c2=O)CCCC3)n1	MOR-DOR inv ag 33 | OPRM1-D1 inv cf inactive | HTR5A inv ctr2 inactive
c1ccc(-c2nc(C3CCCCC3)c3sccc3n2)cc1	none
CN(C)C(CNC(=O)c1cccs1)c1cccnc1 (configuration not stated)	none
Cc1ccc(N=C2C(=O)Nc3ccccc32)c(C)c1	MOR-DOR inv ag 54 | OPRM1-D1 inv cf inactive | HTR5A inv ctr2 inactive
CC1(C)CC(=O)C(C2(O)C(=O)Nc3ccccc32)CO1 (configuration not stated)	HTR5A inv ag 22, MOR-DOR inv ag 55 | OPRM1-D1 inv cf inactive | HTR5A inv ctr2 inactive
CN1C(=O)C(O)(CC(=O)c2ccccn2)c2cc(Br)ccc21 (configuration not stated)	MOR-DOR inv ag 74 | OPRM1-D1 inv cf inactive | HTR5A inv ctr2 inactive
CC1=C(C)C(=O)C(N2CCOCC2)=CC1=O	MOR-DOR inv ag 47 | OPRM1-D1 inv cf inactive | HTR5A inv ctr2 inactive
Cc1cccc(-c2cc3c(nn2)-c2ccccc2C3=O)c1	MOR-DOR inv ag 88 | OPRM1-D1 inv cf inactive | HTR5A inv ctr2 inactive
Cc1ccc(-c2ccccc2NC(=O)C2C3C=CC(C3)C2C(=O)O)o1 (configuration not stated)	MOR-DOR inv ag 34 | OPRM1-D1 inv cf inactive | HTR5A inv ctr2 inactive
O=C(Nc1cc(Cl)ccc1Cl)P(=O)(O)c1ccccc1	none
CCCOc1ccc(/C=C/C(=O)NC2CCCCC2)cc1	none
O=C(C[N+]1(CC#Cc2ccccc2)CCOCC1)c1ccc(Cl)cc1	MOR-DOR inv ag 33 | OPRM1-D1 inv cf inactive | HTR5A inv ctr2 inactive
COCCCNC(=O)[C@H](Cc1c[nH]c2ccccc12)NC(=O)OCc1ccccc1	none
CC(C)c1ccc(O)c(NC(=S)NC(=O)c2cccnc2)c1	MOR-DOR inv ag 43 | OPRM1-D1 inv cf 32 | HTR5A inv ctr2 inactive
CCOc1ccc(NC(=O)c2ccc(NC(=S)NC3CC3)cc2)cc1	none
COc1ccc(-c2cc3c(nn2)-c2ccccc2C3=O)cc1	MOR-DOR inv ag 91 | OPRM1-D1 inv cf 75 | HTR5A inv ctr2 inactive
CCOC(=O)c1ccc(CC(=O)c2oc3cc(O)ccc3c2C)o1	MOR-DOR inv ag 34 | OPRM1-D1 inv cf inactive | HTR5A inv ctr2 inactive
Cc1cccc(/C=N/NC(=O)c2ccc(NC(=O)c3ccc(Cl)cc3)cc2)n1	none
O=C(CNC(=O)c1ccco1)OCC(=O)c1ccc(Cl)cc1Cl	MOR-DOR inv ag 44 | OPRM1-D1 inv cf inactive | HTR5A inv ctr2 inactive
O=C(CNc1ccccc1C(=O)O)c1ccccc1	MOR-DOR inv ag 71 | OPRM1-D1 inv cf inactive | HTR5A inv ctr2 inactive
